High-throughput results deposited in PubChem by several laboratories.
SENP8 block-1 = blocks the human protease SENP8; purified SENP8, Z-RLRGG-aminoluciferin cleavage, luminescence; inhibition, % at 10 µM; Q96LD8; AID 2540; 330,000 compounds, 1.2% hits; in the data active means inhibition above about 50%
SENP8 block-2 = inhibitors of human SENP8 protease. AID 602440. inhibition, % at 20 µM. 360,000 compounds, 0.64% hits. recombinant SENP8, Nedd8 substrate fluorescence. Q96LD8; in the data active means inhibition mostly above about 40%, no sharp cut-off; inactive means mostly below about 27%
Platelet DG rel = platelet dense granule release activity; human platelet-rich plasma, SFLLRN dense granule ATP release, luminescence; inhibition, %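 (compounds screened at 7.5 µM in platelet-rich plasma)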; 300,000 compounds, 0.22% hits; AID 1663;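 active means mean replicate score, as percent of positive control, at or above 50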
SENP7 block = blocks the human protease SENP7. Q9BQF6. inhibition, % at 5 µM. AID 434973. recombinant SENP7, Z-RLRGG-aminoluciferin luminescence, 40 min. 330,000 compounds, 1.5% hits;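 active means inhibition above about 50% at the single test dose, limit read from the data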;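 further: plate controls were DMSO with enzyme for no effect and no enzyme buffer wells for full effect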
SENP6 block = inhibitors of human SENP6 protease; Q9GZR1; Recombinant SENP6 catalytic domain, aminoluciferin luminescence; inhibition, % at 10 µM; 330,000 compounds, 1.8% hits;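 active means inhibition above about 50% at the single tested dose, limit read from the data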;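 further: plate controls were DMSO wells with enzyme for no effect and DMSO wells lacking enzyme for full effect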
Target sequence (Q9GZR1 628-1112 limits assumed): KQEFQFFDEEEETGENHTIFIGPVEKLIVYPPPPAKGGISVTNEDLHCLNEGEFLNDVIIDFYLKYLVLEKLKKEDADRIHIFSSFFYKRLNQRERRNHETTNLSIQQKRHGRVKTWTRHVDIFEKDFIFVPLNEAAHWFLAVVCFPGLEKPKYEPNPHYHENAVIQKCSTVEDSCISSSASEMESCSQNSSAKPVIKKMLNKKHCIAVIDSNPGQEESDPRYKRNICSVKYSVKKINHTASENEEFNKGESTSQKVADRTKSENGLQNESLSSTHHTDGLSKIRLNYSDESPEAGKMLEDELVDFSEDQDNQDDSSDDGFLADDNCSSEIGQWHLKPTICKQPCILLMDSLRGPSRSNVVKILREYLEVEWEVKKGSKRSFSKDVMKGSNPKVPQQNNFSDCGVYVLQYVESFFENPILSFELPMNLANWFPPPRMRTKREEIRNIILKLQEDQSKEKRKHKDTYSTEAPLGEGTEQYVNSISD
SENP8 confirm = human SENP8 inhibition, confirmed; shares compounds with SENP7 block; Recombinant SENP8, Z-RLRGG-aminoluciferin luminescence, 60 min; inhibition, % at 12.5 µM; 6,200 compounds, 40% hits; AID 488912;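 active means mean inhibition across replicates above about 50%, limit read from the data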
SENP6 confirm = human SENP6 inhibition, confirmed | recombinant SENP6, Z-RLRGG-aminoluciferin luminescence | inhibition, % at 12.5 µM | shares compounds with SENP7 block | AID 488915 | 6,200 compounds, 58% hits
SENP7 conf = confirmation of human SENP7 protease inhibitors; shares compounds with SENP7 block; recombinant SENP7, Z-RLRGG-aminoluciferin luminescence, 40 min; inhibition, % at 12.5 µM; 6,200 compounds, 69% hits
Casp3 select = caspase-3 inhibition (SENP selectivity assay) | inhibition, % at 12.5 µM | shares compounds with SENP7 block | purified caspase-3, Z-DEVD-aminoluciferin luminescence, 60 min | 6,200 compounds, 60% hits;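 active means mean inhibition above about 50%, limit read from the data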;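 further: plate controls were enzyme with DMSO for no effect and wells without caspase-3 for full effect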
Luc interf = counter-screen for SENP inhibitors: luminescence interference. 6,200 compounds, 39% hits. inhibition, % at 12.5 µM. AID 488919. shares compounds with SENP7 block. Pre-incubated SENP8/Z-RLRGG-aminoluciferin, luciferase luminescence interference;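 active means mean inhibition above about 50% when retested at one dose, limit read from the data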;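 further: plate controls were DMSO wells with completed reaction for no effect and substrate without enzyme for full effect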
An asterisk follows results filed as active. Sampled rows, rich in hits. Any-hit rate of the full collection: about 2.4%.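 How the source made its calls, unless noted: active means mean inhibition above about 50% in the one-dose retest (limit read from the data); inactive means the rest.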

What do the screens show for `COc1ccccc1C(=O)Nc1nnc(-c2ccc(F)cc2)s1`?
SENP8 block-1: 23; SENP8 block-2: -135; Platelet DG rel: 6; SENP7 block: 33; SENP6 block: 30

What do the screens show for `O=C(Nc1cccc(Cl)c1)c1cccc(Oc2ccc([N+](=O)[O-])cc2Cl)c1`?
SENP8 block-1: -13; SENP8 block-2: -3; Platelet DG rel: 3; SENP7 block: -13; SENP6 block: -13

What do the screens show for `CC1=NN(C(N)=S)C(=O)C1N=Nc1cccc(Cl)c1` (configuration not stated)?
SENP8 block-1: 85*; SENP8 block-2: 12; Platelet DG rel: -1; SENP7 block: 66*; SENP6 block: 92*; SENP8 confirm: 37; SENP6 confirm: 90*; SENP7 conf: 100*; Casp3 select: 90*; Luc interf: 88*

How did Cc1ccc(C(=O)NNC(=S)Nc2cccc3ccccc23)s1 do in these assays?
SENP8 block-1: 28; SENP8 block-2: -328; Platelet DG rel: -47; SENP7 block: 44; SENP6 block: 55*; SENP8 confirm: -11; SENP6 confirm: -13; SENP7 conf: -1; Casp3 select: -2; Luc interf: 16

How did O=C(O)c1ccc(-c2nnc(-c3cccc(Br)c3)o2)cc1 do in these assays?
SENP8 block-1: -8; SENP8 block-2: 7; Platelet DG rel: -1; SENP7 block: -6; SENP6 block: 93*; SENP8 confirm: 89*; SENP6 confirm: 90*; SENP7 conf: 93*; Casp3 select: 98*; Luc interf: 19

Results for Cc1ccc(/C(N)=N/OC(=O)c2cccc(F)c2)cc1 ?
SENP8 block-1: 29; SENP8 block-2: 19; Platelet DG rel: -8; SENP7 block: 76*; SENP6 block: 61*; SENP8 confirm: 32; SENP6 confirm: 49; SENP7 conf: 83*; Casp3 select: 61*; Luc interf: 48

What do the screens show for `CCC1CSC(Nc2ccc(C(=O)/C=C/c3cccc(C)c3)cc2)=N1` (configuration not stated)?
SENP8 block-1: -1; SENP8 block-2: -109; Platelet DG rel: -3; SENP7 block: 4; SENP6 block: 54*; SENP8 confirm: -15; SENP6 confirm: -15; SENP7 conf: -22; Casp3 select: -5; Luc interf: 0

What do the screens show for `COc1ccccc1-c1nnc(-c2ccc(C)cc2)o1`?
SENP8 block-1: 30; SENP8 block-2: -40; Platelet DG rel: 8; SENP7 block: 55*; SENP6 block: 55*; SENP8 confirm: 50*; SENP6 confirm: 48; SENP7 conf: 74*; Casp3 select: 54*; Luc interf: 56*

How did COc1ccccc1-n1nnnc1SC(C)C(=O)NC1CCCC1 (configuration not stated) do in these assays?
SENP8 block-1: 2; SENP8 block-2: 8; Platelet DG rel: -2; SENP7 block: 4; SENP6 block: -4

What do the screens show for `Cc1cccc(OCc2cc(-c3ccccc3)no2)c1C`?
SENP8 block-1: 55*; SENP8 block-2: 19; Platelet DG rel: -8; SENP7 block: 67*; SENP6 block: 67*; SENP8 confirm: 9; SENP6 confirm: 43; SENP7 conf: 70*; Casp3 select: 38; Luc interf: 20

Results for O=C(Nc1ccc(F)cc1)/C(Cl)=C/c1ccccc1 ?
SENP8 block-1: 79*; SENP8 block-2: 11; Platelet DG rel: 8; SENP7 block: 88*; SENP6 block: 3; SENP8 confirm: -11; SENP6 confirm: 79*; SENP7 conf: 96*; Casp3 select: 72*; Luc interf: 14

Results for S=C(Nc1ccccc1)c1ccccn1 ?
SENP8 block-1: 54*; SENP8 block-2: 30; Platelet DG rel: 0; SENP7 block: 59*; SENP6 block: 64*; SENP8 confirm: 13; SENP6 confirm: 42; SENP7 conf: 83*; Casp3 select: 59*; Luc interf: 46

Results for CN1CCN(c2ccc(S(=O)(=O)N3CCOCC3)cc2)CC1 ?
SENP8 block-1: -9; SENP8 block-2: 15; Platelet DG rel: 5; SENP7 block: 12; SENP6 block: -15

What do the screens show for `Cc1nc(NC(=O)c2ccc(Br)o2)sc1C`?
SENP8 block-1: 63*; SENP8 block-2: -38; Platelet DG rel: 2; SENP7 block: 81*; SENP6 block: 86*; SENP8 confirm: 73*; SENP6 confirm: 78*; SENP7 conf: 95*; Casp3 select: 89*; Luc interf: 33

How did COc1cccc(C(=O)N2CCC[C@H]2C(=O)N2CCC[C@H]2C(=O)N(C)Cc2ccccc2)c1 do in these assays?
SENP8 block-2: 20

Results for NNc1nc2c(-c3ccc(Cl)cc3)nnn2c2ccccc12 ?
SENP8 block-1: 48; SENP8 block-2: -479; Platelet DG rel: 4; SENP7 block: 45; SENP6 block: 85*; SENP8 confirm: -17; SENP6 confirm: -11; SENP7 conf: -5; Casp3 select: 2; Luc interf: -4

What do the screens show for `CS(=O)(=O)c1[nH]nc(-c2ccccc2Cl)c1C#N`?
SENP8 block-1: -8; SENP8 block-2: 1; Platelet DG rel: -4; SENP7 block: 2; SENP6 block: -3

How did O=C(N/N=C/C(Br)=C/c1ccccc1)c1n[nH]c2c1CCC2 do in these assays?
SENP8 block-1: 12; SENP8 block-2: -4; Platelet DG rel: -8; SENP7 block: 1; SENP6 block: 1

Results for O=C(O)c1ccccc1NC(c1ccccc1)c1ccc(Cl)cc1 (configuration not stated) ?
SENP8 block-1: -5; SENP8 block-2: -296; Platelet DG rel: 6; SENP7 block: 5; SENP6 block: -20

Results for Cc1cc(C(=O)Nc2ccc([N+](=O)[O-])cn2)cs1 ?
SENP8 block-1: 28; SENP8 block-2: 2; Platelet DG rel: 1; SENP7 block: 51*; SENP6 block: 51*; SENP8 confirm: 28; SENP6 confirm: 41; SENP7 conf: 77*; Casp3 select: 75*; Luc interf: 12

What do the screens show for `CCN(CC)CCOC(=O)c1ccc(NC(=O)/C=C/c2cccs2)cc1`?
SENP8 block-1: -3; SENP8 block-2: -65; Platelet DG rel: 6; SENP7 block: 0; SENP6 block: 0
